CCHF vOTU inh – CCHFV vOTU protease inhibition. Pep-AMC fluorescence. inhibition, % at 11.5 µM. hit rate 0.55% among 370,000. AID 651958; in the data active = inhibition above about 30%; note: 0% = vehicle wells with enzyme and 100% = no enzyme wells
BJeLR lethal – BJeLR cell viability loss; hit rate 0.17% among 300,000; inhibition, % (no concentration beside the values); AID 1554; BJeLR (HRASV12) viability, CellTiter-Glo ATP luminescence, 48 h; in the data active = inhibition above about 50%
VHR inh abs – blocks human VHR1 dual specificity phosphatase; AID 1654; inhibition, % at 13.3 µM; hit rate 0.52% among 290,000; recombinant VHR phosphatase, pNPP absorbance; in the data active = inhibition above about 50%
Target sequence (P51452 whole entry, looked up): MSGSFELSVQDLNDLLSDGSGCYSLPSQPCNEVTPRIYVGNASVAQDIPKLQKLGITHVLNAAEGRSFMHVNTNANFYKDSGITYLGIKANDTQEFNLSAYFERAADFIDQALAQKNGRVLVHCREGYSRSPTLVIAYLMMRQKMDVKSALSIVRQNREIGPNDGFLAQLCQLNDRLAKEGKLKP
3CLpro inhibitor – SARS-CoV 3CLpro protease inhibition; P0C6X7; recombinant SARS-CoV 3CLpro, quenched FRET peptide cleavage; inhibition, % at 6 µM; hit rate 0.14% among 290,000; AID 1706; in the data active = inhibition above about 12%
MazEF act – MazEF (E. coli) toxin RNase activation. P0AE70. FAM/BHQ RNA-DNA oligo cleavage fluorescence, 5 h. activation, % at 20 µM. hit rate 0.32% among 350,000; in the data active = activation above about 50%
Target sequence (P0AE70 whole entry, looked up): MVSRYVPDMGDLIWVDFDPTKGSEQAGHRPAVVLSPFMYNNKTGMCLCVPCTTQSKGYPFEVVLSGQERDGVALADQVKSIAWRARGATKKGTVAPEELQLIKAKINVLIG
Active calls of the source: *; / = no result shown. Shown are actives, neighbours in structure and some others; about 1.4% of the full set was active somewhere.

SMILES | CCHF vOTU inh | BJeLR lethal | VHR inh abs | 3CLpro inhibitor | MazEF act
COc1cccc(NCc2cc(=O)oc3cc(C)c(O)cc23)c1 | 5 | -4 | 52* | 2 | 3
Cc1ccc2c(c1)-c1c(cnn1CC(=O)NCCc1ccc(O)cc1)CO2 | 2 | / | / | / | /
CCOC(=O)Cn1c(=NC(=O)c2ccc([N+](=O)[O-])s2)sc2ccccc21 | 8 | 9 | 0 | 1 | 276*
COc1ccc(N2C(=NC(=O)C3CCCO3)SC3CS(=O)(=O)CC32)cc1 (stereo not drawn) | 0 | 1 | 56* | -2 | 2
COc1ccc(NC(=O)Nc2cccc([N+](=O)[O-])c2)cc1Cl | -3 | 10 | 49 | 5 | 106*
CC(C)C[C@H](NC(=O)c1nc[nH]c1C(=O)NCC(=O)OCc1ccccc1)C(=O)OCc1ccccc1 | 27 | 9 | 24 | 2 | -1
OC(CNCCC1C=Nc2ccccc21)Cn1c2ccc(Cl)cc2c2cc(Cl)ccc21 (stereo not drawn) | 8 | 105* | 3 | -2 | -27
CCC(=O)Nc1ccc2c(c1)Cc1cc([N+](=O)[O-])ccc1-2 | 6 | / | / | / | 58*
CC(=O)N1CCc2cc(Br)c(S(=O)(=O)NCc3ccc(Cl)cc3)cc21 | -2 | / | / | / | /
COc1cc(/C=C(/C#N)C(=O)NCc2ccccc2)cc(OC)c1OC | -6 | -6 | 16 | 4 | 2
Cc1cc(NC(=O)CSc2nc(-c3ccccc3Cl)nc3c2c(=O)n(C)c(=O)n3C)no1 | -17 | -20 | 26 | 1 | 112*
Cc1ccc(C)c(N2CCN(S(=O)(=O)c3ccc4c(c3)CC(=O)N4C)CC2)c1 | 3 | 9 | 13 | 3 | -7
CC1CCCCN1C(=O)c1ccc(C(=O)N2CCCCC2C)cc1 (stereo not drawn) | -2 | -1 | 14 | -2 | -4
OC(c1ccccc1)(c1ccccc1)C1CCN(CCCNc2ccccc2Br)CC1 | 7 | / | / | / | /
Cc1ccc(NC(=O)Cn2nnc(C(=O)NCc3ccc4c(c3)OCO4)c2N)cc1 | 19 | 12 | -17 | 5 | -70
CC(C)CCOc1ccc(/C=C2\CCn3c2nc2cc(C(=O)O)ccc2c3=O)cc1 | 2 | / | 56* | 4 | -21
Cc1ccc(C)c(Nc2nc3c(S(=O)(=O)c4ccccc4)nnn3c3ccccc23)c1 | -12 | -2 | 3 | 1 | 135*
CCOc1ccc(Cn2c3ccc(OC)cc3c3nc4ccccc4nc32)cc1OC | 18 | -1 | 30 | 3 | -21
COc1ccc(C(=O)/C=C/c2cccc(OCc3ccccc3)c2)cc1CSCC(=O)O | 13 | 3 | 2 | -2 | -6
C=CCOc1nc2c(c(=O)n(C)c(=O)n2C)n1Cc1ccc(Cl)cc1 | -24 | 8 | 55* | -5 | -6
CN1C(=O)c2cc(NC(=O)Nc3ccc(F)c(F)c3)ccc2OC[C@H]2O[C@@H](CC(=O)O)CC[C@H]21 | 1 | / | / | / | /
COc1ccc(NS(=O)(=O)c2ccc(-c3cnc(C4CC4)o3)cc2)cc1OC | 9 | 35 | 52* | -5 | 0
CCN(CC)C(=O)CC[C@H]1CC[C@]2(CCCN(Cc3nccs3)C2)O1 | 5 | / | / | / | /
CC[C@@H]1C=C(C(=O)O)[C@H](c2ccc(C)cc2)N1S(=O)(=O)c1ccc(C)cc1 | -1 | / | / | / | 8
COc1ccccc1N=Cc1c(C)c(C#N)c2[nH]c3ccccc3n2c1=O | -4 | 9 | 21 | 1 | 143*
SMILES | CCHF vOTU inh | BJeLR lethal | VHR inh abs | 3CLpro inhibitor | MazEF act
O=C(CN1C(=O)/C(=C\c2ccco2)SC1=S)Nc1ccc(O)cc1C(=O)O | 31* | 7 | -5 | 1 | 8
CCc1cc2cc3c(cc2nc1SCC(=O)Nc1nccs1)OCO3 | -18 | 2 | 45 | 5 | 56*
O=C(O)c1cccc(CN2C(=O)c3ccccc3C2=O)c1 | 9 | -1 | -22 | -1 | -11
Cc1cccc(C)c1-n1nnnc1C1c2ccccc2OCC(=O)N1Cc1ccc(F)cc1 (stereo not drawn) | 4 | / | / | / | /
CC(C)CN1CN2CCc3ccccc3C2CS1(=O)=O (stereo not drawn) | -9 | / | / | / | /
COC(=O)[C@H](Cc1ccccc1)NC(=O)[C@H]1C[C@@]2(N3CCCC3)c3ccccc3N(C(=O)OC(C)(C)C)[C@H]2N1C(=O)OC(C)(C)C | 20 | / | / | / | /
CCOC(=O)/C(C#N)=C1/C=CN(c2ccccc2)C=N1 | 14 | 2 | 28 | 3 | 2
COc1cc2c(C#N)c(N3CCCCC3)nc(N)c2c(N)n1 | -16 | -9 | -27 | 2 | 56*
